What all share (assay type): functional
Assay [1] concerns the target Solute carrier family 2, facilitated glucose transporter member 1 (Homo sapiens) (UniProt P11166). As to the kind of experiment: ST_JUDE_LEISH: Cytotoxicity at 2uM final concentration against transgenic Leishmania Mexicana promastigotes LmGLUT1 that are glucose transport deficient and complemented with the human glucose transporter GLUT1. Activity is measured by DNA content using SYBR green in vitro.

For assay [2], the target named is Hexose transporter 1 (Plasmodium falciparum) (UniProt O97467). As to the kind of experiment: ST_JUDE_LEISH: Cytotoxicity at 2uM final concentration against transgenic Leishmania Mexicana promastigotes LmPfHT that are glucose transport deficient and complemented with the Plasmodium falciparum hexose transporter. Activity is measured by DNA content using SYBR green in vitro.

Assay [3] concerns the target Glucose transporter (Leishmania mexicana) (UniProt O61059). Kind of assay: ST_JUDE_LEISH: Cytotoxicity at 2uM final concentration against transgenic Leishmania Mexicana promastigotes LmGT2 that are glucose transport deficient and complemented with the L. Mexicana glucose transporter 2. Activity is measured by DNA content using SYBR green in vitro.

SMILES strings stand for the structures.

Solute carrier family 2, facilitated glucose transporter member 1 (Homo sapiens), sequence (P11166 whole entry): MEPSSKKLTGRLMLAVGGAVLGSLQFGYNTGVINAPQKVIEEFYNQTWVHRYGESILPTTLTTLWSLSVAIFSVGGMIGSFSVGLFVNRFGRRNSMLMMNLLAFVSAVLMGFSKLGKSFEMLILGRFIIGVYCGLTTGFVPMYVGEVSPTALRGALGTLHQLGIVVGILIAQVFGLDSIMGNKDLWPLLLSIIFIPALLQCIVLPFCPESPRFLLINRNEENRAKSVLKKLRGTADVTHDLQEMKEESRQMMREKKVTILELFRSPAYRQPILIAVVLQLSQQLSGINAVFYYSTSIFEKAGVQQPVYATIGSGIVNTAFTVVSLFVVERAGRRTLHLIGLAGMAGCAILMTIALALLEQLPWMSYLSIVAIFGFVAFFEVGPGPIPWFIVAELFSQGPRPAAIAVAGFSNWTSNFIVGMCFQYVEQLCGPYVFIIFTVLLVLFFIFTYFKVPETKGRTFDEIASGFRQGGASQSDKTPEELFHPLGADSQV

As a reminder, the inhibition is the drop in the measured response relative to a control, in per cent. In the case of `CC(=O)N1N=C(c2ccc(F)cc2)Sc2c1nc(C1CCCCC1)n2C(C)=O`, the inhibition was 8.37% in assay [1], 6.09% in assay [2] and 7.07% in assay [3].
On the same counts, the results for `CCCCCCNc1cc(C)nc2ccc(OC)cc12` are 11.1%, 11.4% and 4.54%.
With `Cc1cc(C)c(-c2n[nH]c3c2C(c2cccc(Cl)c2)N(Cc2ccco2)C3=O)c(O)c1` (centres undefined), the inhibition turned out to be 1.7% in assay [1], 5.35% in assay [2] and 1.37% in assay [3].
On the same counts, the results for `COc1ccc(NC(=O)/C=C/c2ccccc2Cl)cc1OCCN1CCC(Cc2cc3ccccc3[nH]2)CC1` are 3.32%, 1.85% and -2.57%.
On the same counts, the results for `O=C(NC1CCC1)C1CCN(C(c2ccccc2)c2cc(F)cc(F)c2)CC1` (centres undefined) are 6.73%, 7.32% and 6.61%.
The like results for `CC(Cc1ccc(OCC(=O)NCC2CCN(CCc3cccc(Cl)c3)CC2)cc1)NCCc1cccc(Cl)c1` (centres undefined) were, in that order, 3.07%, 4.09% and 1.92%.
As for `NC1CCCN(Cc2cccc(-c3ccc(-c4nc5cc(C(F)(F)F)ccc5[nH]4)cc3)c2)C1` (centres undefined), the results for the inhibition in assay [1], in assay [2] and in assay [3] were 2.3%, 0.39% and 2.55%, respectively.
The like results for `CC(=O)Nc1ccc(OCCN(Cc2ccccc2C(F)(F)F)c2ccc(C#N)c(C(F)(F)F)c2)c(Cl)c1` were, in that order, 2.42%, 2.13% and 2.83%.
The like results for `O=C(C(=O)c1ccc(Nc2ccnc3cc(-c4ccccn4)ccc23)cc1)c1ccccc1` were, in that order, -1.32%, -0.47% and -2.63%.
The like results for `O=[N+]([O-])c1ccc(C(O)P(=O)(c2ccccc2)c2ccccc2)cc1` (centres undefined) were, in that order, -0.33%, -0.85% and -0.11%.
Regarding `NC1CCN(Cc2cccc(-c3ccc(-c4nc5cc(F)ccc5[nH]4)cc3)c2)C1` (centres undefined), the inhibition was 2.82% in assay [1], 1.25% in assay [2] and -0.29% in assay [3].
The like results for `COC(=O)C(C)(C)Cc1c(SC(C)(C)C)c2cc(C(C)C)ccc2n1Cc1ccc(Cl)cc1` were, in that order, 2.2%, 5.38% and -0.32%.
The like results for `Oc1ccc(CN2CCC(NCc3cccc(C(F)(F)F)c3)CC2)cc1` were, in that order, 11.3%, 13.7% and 13.7%.
On the same counts, the results for `CC[C@H](C)CNC(=O)c1ccnc(-c2ccc(CNC3Cc4ccccc4C3)cc2)c1` are 0.15%, 0.08% and -0.69%.
With `Cc1cccc2nc(-c3cccc(-c4ccc(NC(=O)CCc5c[nH]cn5)cc4)c3)[nH]c12`, the inhibition in assay [1] was determined as 7.76%; in assay [2] it was 9.49%; in assay [3], 8.27%.
The like results for `CSc1ccc(NC(=O)Nc2cc(C)nc3ccccc23)cc1Br` were, in that order, -2.43%, 0.36% and 0.36%.
On the same counts, the results for `COc1cc(-c2cnc(N)c(-c3nc4ccccc4[nH]3)c2)cc(OC)c1OC` are 5.26%, 9.19% and 1.47%.
The like results for `CN(CC(=O)Nc1cc(C(F)(F)F)ccc1-n1cncn1)Cc1ccc2ccccc2c1` were, in that order, 2.14%, 1.25% and 1.8%.
As for `CCc1c(C)c(C#N)c2nc3ccccc3n2c1NCc1ccco1`, the inhibition in assay [1] came to 4.43%; in assay [2], 4.23%; in assay [3], 2.13%.
The like results for `Cc1cccc2nc(-c3ccc(-c4ccc(CNCc5ccc(S(C)(=O)=O)cc5)cc4)cc3)[nH]c12` were, in that order, 12%, 10.9% and 7.88%.
As to `O=C(NC1CCCCC1)N(Cc1cccc(-c2ccc(CNCCc3ccccc3)cc2)c1)C1CCN(Cc2ccccc2)CC1`, the results for the inhibition in assay [1], in assay [2] and in assay [3] were 6.68%, 6.86% and 4.45%, respectively.
For the molecule `COc1ccc(NC(=O)[C@H](CC(C)C)Nc2ccnc(NCCc3ccc(F)cc3)n2)cc1`, the inhibition in assay [1] came to 1.22%; in assay [2], 1.43%; in assay [3], 1.38%.
As to `COc1cccc2cc(C(=O)N[C@@H](CC(C)C)C(=O)N[C@H](C=NN3CC(=O)NC3=O)CC(C)C)oc12`, the inhibition in assay [1] worked out at 2.8%; in assay [2] it was 3.84%; in assay [3], 2.23%.
On the same counts, the results for `O=C(c1ccco1)N1CCN(c2ccc([N+](=O)[O-])c(NC3CC3)c2)CC1` are 0.6%, 0.13% and -1.35%.
The like results for `CN(C)c1ccc2c(c1)Sc1cc(N(C)C)ccc1N2C(=O)CCCC(=O)O` were, in that order, 5.15%, 1.94% and -0.96%.
On the same counts, the results for `CC(=O)Oc1cc(OCc2ccccc2)c(OC(C)=O)c(OCc2ccccc2)c1` are 6.3%, 5.31% and -0.19%.
On to `CCCCCN1CCC(NS(=O)(=O)c2ccc(C(=O)Nc3cccc(C(F)(F)F)c3)cc2)C1` (centres undefined), for which the inhibition came to 8.42% in assay [1], 2.22% in assay [2] and 2.26% in assay [3].
For the molecule `Oc1ccc(CCCNc2nc(NCc3cccc4ccccc34)nc(N3CCCNCC3)n2)cc1`, the inhibition in assay [1] was -0.67%; in assay [2], -0.2%; in assay [3] it was 1.52%.
On the same counts, the results for `COc1ccc(C2C(C(=O)Nc3ccc4c(c3)OCO4)c3cc(OC)c(OC)cc3C(=O)N2C)cc1` (centres undefined) are 2.12%, 1.73% and 0.53%.
The like results for `Cc1c(Cn2ncc(N3CC(C)NC(C)C3)c(Cl)c2=O)cccc1NC(=O)Nc1ccc(-c2ccccc2)cc1` (centres undefined) were, in that order, 4.08%, 3.21% and 5.17%.
On the same counts, the results for `Nc1nc(N)c2cc(Cc3ccccc3Cl)cnc2n1` are -0.18%, 2.28% and 1.45%.
`CCC(C)(C)c1ccc2nc(N)nc(N)c2c1C`: the inhibition in assay [1] is 74.5%; in assay [2], 76.4%; in assay [3] it was 61.7%.
With `CCOC(=O)c1ccc(N2CCN(CCCNC(=O)/C(=C/C=C/c3cc4cc(Cl)c(Cl)cc4[nH]3)OC)CC2)cc1`, the inhibition came out at 2.48% in assay [1], 3.47% in assay [2] and 0.57% in assay [3].
